Compounds with a hit are over-represented: about 5.1% of the library has one in this group of screens.
KDM4E inh: JMJD2E (human) inhibition; B2RXH2; JMJD2E catalytic domain, FDH-coupled NADH fluorescence (FDH is formaldehyde dehydrogenase); Potency, µM (highest dose often 57.1 µM), without a hit: top-dose activity change, negative = inhibition, most hits filed as inhibitors; hit rate 1.6% among 230,000; AID 2147; active = well fitted inhibition curve with a large enough effect, not every such curve was filed as active; inconclusive = small, poorly fitted or top-dose-only effect, or another doubt; inactive = no such curve, though single readings can be large or run the other way;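 also: potency is read from the fitted curve at half-maximal effect; 0% = wells with enzyme and -100% = buffer wells without enzyme; nearly all actives have a fitted effect of over 50% in size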
Target sequence (B2RXH2 1-337 limits assumed): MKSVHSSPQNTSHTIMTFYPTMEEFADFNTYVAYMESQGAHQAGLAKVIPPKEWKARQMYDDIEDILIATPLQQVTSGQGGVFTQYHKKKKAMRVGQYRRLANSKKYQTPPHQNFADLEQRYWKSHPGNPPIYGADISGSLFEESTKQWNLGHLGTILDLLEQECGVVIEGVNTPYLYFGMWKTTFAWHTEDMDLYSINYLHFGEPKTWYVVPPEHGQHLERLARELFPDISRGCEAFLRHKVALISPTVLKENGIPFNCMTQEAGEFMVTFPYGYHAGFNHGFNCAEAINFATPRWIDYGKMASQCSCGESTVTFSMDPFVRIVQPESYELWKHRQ
Tau fibril ThT: tau fibrillization inhibition (ThT binding). hit rate 2.1% among 270,000. P10636. Potency, µM (series often up to 57.4 µM), for the others: at the highest dose activity, negative = inhibition, hits mostly inhibitors. recombinant tau K18 P301L, heparin-induced fibrillization, ThT fluorescence; also: potency is read from the fitted curve at half-maximal effect; nearly all actives have a fitted effect of over 55% in size
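Fibril formation assay: tau K18 P301L at 15 uM with trace Alexa 594 label, heparin inducer 20 uM, pH 7 sodium acetate buffer, 37 C for 6 hr; endpoint ThT signal.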
Tau FP inhib: blocks human tau fibril formation measured by polarization | P10636 | K18 P301L tau heparin fibrillization, Alexa594 FP, 6 h | Potency, µM (series often up to 57.7 µM), inactives show top-dose activity, negative = inhibition, actives largely listed as inhibitors | hit rate 0.39% among 280,000 | AID 1468; also: potency is read from the fitted curve at half-maximal effect; nearly all actives have a fitted effect of over 55% in size
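Human K18 P301L fragment (15 uM unlabeled plus 0.24 uM Alexa 594-labeled) in 100 mM sodium acetate pH 7 with compound, aggregation induced by 20 uM heparin for 6 hr at 37 C. ThT (30 uM) added for 1 hr, then Alexa 594 FP read.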
NPSR antagonist: neuropeptide S receptor (human) antagonism, cAMP. AID 1461. CHO-NPSR cells, cAMP TR-FRET, antagonist mode. Potency, µM (top dose mostly 38.3 µM), for the others: at the top dose activity change, negative = inhibition, usual class: inhibitors. Q6W5P4. hit rate 1% among 220,000; also: potency is read from the fitted curve at half-maximal effect; nearly all actives have a fitted effect of over 50% in size
Target sequence (Q6W5P4 whole entry, looked up): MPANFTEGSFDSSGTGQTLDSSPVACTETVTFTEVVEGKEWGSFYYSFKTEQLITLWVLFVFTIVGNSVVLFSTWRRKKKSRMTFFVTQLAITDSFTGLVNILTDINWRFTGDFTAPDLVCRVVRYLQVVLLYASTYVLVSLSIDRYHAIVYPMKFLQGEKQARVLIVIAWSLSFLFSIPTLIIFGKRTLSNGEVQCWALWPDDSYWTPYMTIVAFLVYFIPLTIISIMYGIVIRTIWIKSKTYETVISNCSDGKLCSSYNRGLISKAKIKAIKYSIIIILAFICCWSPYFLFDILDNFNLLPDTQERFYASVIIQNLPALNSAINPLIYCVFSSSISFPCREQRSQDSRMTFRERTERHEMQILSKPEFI
PNC inhibitor: blocks assembly of the perinucleolar compartment. PC3M PTB-GFP, PNC prevalence imaging, 16 h; hits give low values. activity change (PNC), negative = inhibition, % at 10 µM. hit rate 3.1% among 140,000. AID 2417;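 active = readout at or below -70, meaning at least 70% loss of cells showing the perinucleolar compartment, a nuclear body marking cancer cells; inconclusive = readout between -30 and a set limit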;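 also: plate controls were DMSO wells for no effect and camptothecin positive control wells for full effect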
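Read-out is percentage of cells bearing a perinucleolar compartment, from automated 20x imaging of fixed, Hoechst-stained PC3M PTB-GFP cells. Cells were seeded 4 h, then exposed 16 h to compound (23 nl of library stock) in duplicate plates.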
Tau fluor counter: counter-screen for tau fibril formation inhibitors; hit rate 0.93% among 280,000; Potency, µM (highest dose often 57.7 µM), without a hit: top-dose activity change, negative = decrease; tau K18 P301L Alexa594 fluorescence, heparin fibrillization; also: potency is read from the fitted curve at half-maximal effect; nearly all actives have a fitted effect of over 55% in size
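Human tau K18 P301L (15 uM unlabeled, 0.24 uM Alexa 594-labeled) in 100 mM sodium acetate pH 7 with 20 uM heparin, 6 hr at 37 C. ThT 30 uM added, 1 hr ambient; Alexa 594 FP and total fluorescence read at 555/632 nm.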
The depositor's hits bear a star; ? = inconclusive; nt = no result given; [ ] = dose if it differs, or a comment. Unless noted, calls follow the shape of the dose curve; as a rule, active = well fitted curve in the direction sought with a large enough effect; inconclusive = small, poorly fitted or top-dose-only effect, or another doubt; inactive = no such curve, though single readings can be large; an effect the other way counts as inactive or inconclusive. Unless noted, % is scaled to controls: 0 for no effect and ±100 for the full control effect.

SMILES	KDM4E inh	Tau fibril ThT	Tau FP inhib	NPSR antagonist	PNC inhibitor	Tau fluor counter
CCOc1ccc(NC(=S)Nc2ccc3nsnc3c2)cc1	3%	2.5µM*	?	10µM*	1	14µM*[quencher]
COc1ccc(NC(=O)CSc2ccccc2)cc1S(=O)(=O)N1CCCCC1	3%	-5%	11%	3%	-81*	-12%
Cc1onc(-c2c(Cl)cccc2Cl)c1C(=O)Nn1cnnc1	-4%	7%	-1%	-12%[46.1 µM]	-107*	11%
COC(=O)c1sc(NC(=S)NC(=O)c2ccccc2)nc1C	-6%	?	13%	13%	-88*	-4%
COc1ccc(N/C=C/C(=O)c2ccc3c(c2)OCO3)cc1OC	-17%	5µM*	-5%	-14%	0	?
COc1cc2c(C#N)c(N3CCN(c4ccccc4OC)CC3)nc(N)c2c(N)n1	?	18µM*	-10%	0%[46.1 µM]	-10	13µM*[quencher]
O=C(O)c1cccc(N2C(=O)c3cccnc3C2=O)c1	0%	-6%	-7%	-17%[46.1 µM]	-100*	-6%
O=C(O)c1ccc(N/N=C/C2=Cc3ccccc3OC2)cc1	?	4µM*	3%	-7%	nt	13µM*[quencher]
Brc1ccc(-c2csc(-c3c[nH]c4ccccc34)n2)cc1	?	?	-6%	-12%[46.1 µM]	?	?
CC(C)c1ccccc1NC(=O)CNCCc1ccc(C(F)(F)F)cc1	3.2µM*	-11%	-4%	?	nt	-21%
Cc1cccc(NC(c2nnc(-c3ccccc3)o2)c2ccc(F)cc2Cl)c1C (stereo unspecified)	nt	-5%	3%	nt	nt	-8%
COc1cc(/C=C/C(=O)c2ccc(Cl)s2)cc(OC)c1O	-13%	14µM*	5%	10µM*	39	?
Cc1ccc(C(=O)OCC(=O)Nc2ccc3c(c2)OCO3)o1	6%	-3%	10%	-3%[46.1 µM]	-100*	-1%
O=C1c2cccc3c(N4CCCCC4)ccc(c23)C(=O)N1c1ccccc1O	12%	?	2%	37%	nt	-21%
CCOc1ccc(CCNC(=O)CCCc2nnc3n(CC)c(=O)c4sccc4n23)cc1OCC	nt	-10%	-5%	nt	nt	-12%
Cc1nnc(N2CCN(c3ccccc3F)CC2)c2c1nnn2Cc1ccccc1	nt	-11%	-2%	nt	nt	-13%
Cc1ccc(CNC(=O)C2CCCCN2S(=O)(=O)c2ccc(F)cc2)cc1 (stereo unspecified)	nt	3%	-3%	nt	nt	-8%
COC(=O)C1=C(CSc2nc3c(cc2C#N)CN(C)CC3)OC(N)=C(C#N)C1c1ccccc1F (stereo unspecified)	?	18µM*	?	?	?	?
CC(=O)Nc1nonc1-c1nnc(SCc2ccc(F)cc2Cl)n1C	nt	-6%	-7%	nt	nt	-12%
CCOc1ccc(C2CC(=O)c3c([nH]c(C(=O)OCC4CCCCC4)c3C)C2)cc1 (stereo unspecified)	nt	-8%	8%	nt	nt	-5%
N=C1/C(=C\c2coc3ccccc3c2=O)C(=O)N=C2SC=CN12	?	?	-4%	-32%	nt	-28%
COc1ccc(C(c2c(C)n(C)n(-c3ccccc3)c2=O)c2c(C)n(C)n(-c3ccccc3)c2=O)cc1O	-6%	14%	-1%	6%	nt	13%
COc1ccc(C2C(=O)c3ccccc3C2=O)cc1OC	-3%	-13%	0%	13µM*	nt	-8%
CCN1c2ccccc2N(C)C1(C)c1ccccc1 (stereo unspecified)	?	4.5µM*	16µM*	-9%	-13	?
Cc1ccc(C(=O)N2CCN(c3ccccc3)CC2)cc1C	2%	-6%	0%	-9%[46.1 µM]	-107*	-3%
SMILES	KDM4E inh	Tau fibril ThT	Tau FP inhib	NPSR antagonist	PNC inhibitor	Tau fluor counter
CC(=O)C1=C(c2ccc(F)cc2)N(C(C)=O)n2c(nnc2C2CCCCC2)S1	nt	?	-15%	nt	nt	-13%
N#CCCN1CCCc2cc(N=Nc3ccc(C(F)(F)F)cc3)ccc21	-10%	3.5µM*	?	?	nt	8.9µM*[quencher]
COc1ccc(CCNC(=O)CN2CCN(c3cccc(Cl)c3)CC2)cc1OC	2%	-15%	-3%	-18%[46.1 µM]	-91*	-1%
CC(=O)Nc1sc(N/N=C\c2ccccc2Cl)nc1-c1cccs1	-10%	10%	1%	9%	?	4%
COc1ccc(S(=O)(=O)c2cnc3ccc(Cl)cc3c2N2CCCCC2C)cc1 (stereo unspecified)	nt	-7%	-7%	nt	nt	-14%
CCCS(=O)(=O)n1nc(-c2ccc(Br)cc2)cc1N	2%	-4%	-14%	22%	-119*	?
Cc1ccc(-c2cc3c(nn2)-c2ccccc2C3=O)cc1	16%	nt	4%	-13%	nt	-13%
Cc1cccc(NCC(=O)N/N=C\c2c[nH]c3ccccc23)c1	1%	?	?	1%	nt	?
O=C(O)c1cccc(N2C(=O)C3CC=CCC3C2=O)c1 (stereo unspecified)	4%	-4%	10%	-1%[46.1 µM]	-100*	-2%
CCOC(=O)N1CCc2c(sc(NCc3sccc3C)c2C(=O)Nc2ccccc2OCC)C1	nt	?	5%	nt	nt	-22%
O=C(NC1CCCCCCC1)C1CCC(CNc2c(N3CCCC3)c(=O)c2=O)CC1 (stereo unspecified)	-2%	2%	9%	9%	-119*	3%
CCCOC(=O)C1=C(C)N(C)C(=O)NC1c1cc2c(cc1[N+](=O)[O-])OCO2 (stereo unspecified)	-14%	-14%	11%	-14%	nt	-8%
Cc1ccccc1C(=O)Nc1nnc2n1CCS2	nt	4%	8%	nt	nt	6%
CCOc1cccc(=O)c2c(C)n(Cc3ccco3)c(C)c12	1%	-6%	3%	-33%[46.1 µM]	-100*	-12%
COC(=O)c1cc(NC(=O)c2cccc(C(F)(F)F)c2)c(=O)oc1C	-17%	-12%	-1%	-3%	nt	-5%
C/C(=N\NC(=O)CSCc1ccccc1Cl)c1cc(O)ccc1O	4.5µM*	?	?	-17%	nt	?
COC(=O)c1ccc(NC(=O)CSc2nc(=O)n(Cc3ccco3)c3c2CCC3)cc1	nt	-12%	5%	nt	nt	-11%
CCC1(CC)Cc2ccccc2-c2nc(NCCO)[nH]c(=O)c21	?	0%	-1%	-22%[46.1 µM]	-100*	-15%
Cc1ccc(NC(=O)c2ccc3c(=O)n4nc(Nc5ccccc5C)sc4nc3c2)cc1C	nt	-14%	-3%	nt	nt	-2%
C=C1c2cccc(C(F)(F)F)c2O[C@H](C(=O)OCC)C1OC (mixture of isomers)	nt	-13%[81.4 µM]	2%[81.3 µM]	nt	nt	-23%[81.3 µM]

Screening data (PubChem BioAssay)
